# KB-V1 cytotox = kills drug-selected multidrug resistant KB-V1 cells. Potency, µM (doses to about 46.1 µM), actives largely listed as cytotoxic. KB-V1 MDR cells viability, CellTiter-Glo, 72 h. AID 1347076. 400,000 tested, 3.4% active; further: on the % scale 0 is the no-effect control and ±100 the full control effect; nearly all actives have a fitted effect of over 60% in size
#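 Potencies derive from concentration-effect curves fitted to normalized luminescence (CellTiter-Glo) of KB-V1 cells treated for 72 h at 37 degrees C in phenol-red-free DMEM containing 10% FBS.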
# ATXN2 expr inh = inhibitors of ATXN2 expression; HEK-293 ATXN2-luciferase reporter, luminescence, 24 h; 360,000 tested, 0.72% active; Potency, µM (doses to about 57 µM), for inactives: top-dose activity change, negative = inhibition, most hits filed as inhibitors; further: on the % scale 0 is the no-effect control and ±100 the full control effect; nearly all actives have a fitted effect of over 55% in size
#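 ATXN2-luciferase reporter cells (luciferase flanked by upstream and downstream ATXN2 gene portions) were treated 24 h at 37 °C with compounds at up to 57 uM. SteadyGlo luminescence gave expression; GF-AFC fluorescence gave viability.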
# HepG2 viability = HepG2 cytotoxicity, counter-screen for TGF-b inhibitors; HepG2 CAGA-GFP viability, ATP luminescence, 18 h; Potency, µM (top dose mostly 46.1 µM), for inactives: at the top dose activity change, negative = cytotoxicity, usual class: cytotoxic; 410,000 tested, 0.76% active; AID 588856
#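 CellTiter-Glo luminescence gave cytotoxicity after 18 hours at 37 degrees C. The cells were HepG2 CAGA-GFP in 1% FBS DMEM, stimulated with 500 pg/mL TGF-beta after compound addition. %Activity was normalised to no-cell wells (complete cell-killing) and DMSO (no toxicity), and curves were fitted and classified.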
# TGFb inhibitor = TGF-b pathway inhibition; HepG2 CAGA-GFP TGF-b/SMAD3 reporter, GFP fluorescence, 18 h; TGF-beta stimulated, 500 pg/mL final; Potency, µM (titrated, usually from 46.1 µM), without a hit: at the highest dose activity, negative = inhibition, most hits filed as inhibitors; 410,000 tested, 1.2% active; AID 588855; further: on the % scale 0 is the no-effect control and ±100 the full control effect; nearly all actives have a fitted effect of over 65% in size
#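 TGF-beta reporter screen: HEPG2 CAGA-GFP, 1% FBS, 500 pg/mL TGF-beta final, 18 h; per-cell GFP summed per well; curves fitted and categorized by class.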
# KB-3-1 tox = kills parental KB-3-1 adenocarcinoma cells. KB-3-1 viability, CellTiter-Glo ATP luminescence, 72 h. Potency, µM (doses to about 46.1 µM), actives largely listed as cytotoxic. AID 1347075. 400,000 tested, 1.4% active; further: on the % scale 0 is the no-effect control and ±100 the full control effect; nearly all actives have a fitted effect of over 60% in size
#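 Using CellTiter-Glo luminescence, growth of non-resistant KB-3-1 adenocarcinoma cells is assessed 72 h after pin-tool compound addition at 37 °C. Normalized responses across the concentration series yield fitted curves.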
# S2 tox = cell viability loss in ATXN counter-screen. 400,000 tested, 0.49% active. S2 cells (HEK-293 line with an ATXN2-luciferase reporter) viability, CellTiter-Fluor protease fluorescence, 24 h. Potency, µM (series often up to 56.7 µM), actives largely listed as cytotoxic; further: nearly all actives have a fitted effect of over 40% in size
# Starred values were filed as active, the others as inactive; i = inactive; ? = inconclusive; / = no result shown. Shown are actives, neighbours in structure and some others; about 5.9% of the full set was active somewhere. The call rests on the fitted dose curve; in most records, active means well fitted curve in the direction sought with a large enough effect; inconclusive means small, poorly fitted or top-dose-only effect, or another doubt; inactive means no such curve, though single readings can be large; an effect the other way counts as inactive or inconclusive. Potency means the concentration at half of the fitted maximal effect.
SMILES,KB-V1 cytotox,ATXN2 expr inh,HepG2 viability,TGFb inhibitor,KB-3-1 tox,S2 tox
COc1ccc(OC)c(NC(=O)CCc2nc(-c3ccc(C)cc3)no2)c1,?,-18.7%,-77.2%,?,i,i
COCCNC(=O)C(c1cccs1)N(Cc1cccs1)C(=O)Cn1nnc2ccccc21 (stereo not given),i,5.9%,0.9%,0.0%,i,i
O=C(O)c1cccc(COc2ccc(CO)cc2Cl)c1,i,0.282µM*,-23.6%,-10.9%,i,i
CCOc1ccc(C(c2c(O)cc(C)n(Cc3ccco3)c2=O)N2CCCCC2)cc1 (stereo not given),i,/,-0.7%,14.1%,i,/
O=C(NC1(C(F)(F)F)NC(=O)N(CCc2ccccc2)C1=O)c1ccc(Cl)cc1 (stereo not given),i,?,-46.1%,?,i,?
C/C(=N\NC(=O)C12CCC(C)(C(=O)O1)C2(C)C)c1ccccc1O (stereo not given),?,28.2µM*,-45.2%,?,?,i
COc1ccc(N2CCN(C(=O)Nc3cn(CC(C)C)c(=O)c4ccccc34)CC2)cc1,i,-23.5%,-8.3%,0.6%,i,i
COc1ccc(C(=O)NCCc2nnc3n2CCN(CC2CC=CCC2)CC3)cc1 (stereo not given),/,/,/,/,/,i
Cc1nn(CC(O)c2ccccc2)c(C)c1Br (stereo not given),i,/,0.6%,0.0%,i,/
O=C(NCC(c1cccs1)N1CCOCC1)c1cc([N+](=O)[O-])ccc1Cl (stereo not given),i,2.7%,8.5%,0.0%,i,i
Cc1ccc(NC(=O)c2ccc(NC(=O)N3CCSc4ncccc43)cc2)c(C)c1,i,/,-20.3%,-22.3%,i,/
OC[C@@H]1CN(Cc2ccccc2)C[C@H](n2cnc3c(NCc4ccncc4)ncnc32)O1,i,12.9%,8.4%,-10.8%,i,i
CC(=O)CSc1nc(N)c(C#N)c(-c2cccs2)c1C#N,18.4µM*,-19.2%,0.6%,-7.9%,i,i
O=C(CSCc1cccc(CSCC(=O)Nc2ccc3ccccc3c2)n1)Nc1ccc2ccccc2c1,23.1µM*,?,-34.6%,?,?,i
OC(CNc1nc(C(F)(F)F)nc2ccccc12)c1ccccc1 (stereo not given),11.6µM*,-18.1%,-8.7%,?,?,i
COc1ccc(C(=O)/C=C/c2cn(CC(O)CN3CCc4ccccc43)c3ccccc23)cc1 (stereo not given),i,0.0%,-22.4%,-18.5%,i,/
C#CCN(C[C@@H]1[C@@H](OC(=O)NC2CCCC2)[C@@H](OC(=O)NC2CCCC2)Cn2c(=O)ccc(=O)n21)S(=O)(=O)c1ccc(C)cc1,i,?,-84.2%,?,i,11.2µM*
COC(=O)c1ccc2nc(-c3ccco3)c(Cc3ccc(C)cc3)n2c1,i,15.4%,-0.2%,?,i,i
CN(C)c1ccc(/C=C/c2ccnc3c(Cl)cccc23)cc1,?,/,-34.7%,48.7%,16.4µM*,/
CC(C)C[C@H]1CNC(=S)N1C[C@H]1CCCN1C[C@H](CC(C)C)N1C[C@H](Cc2ccc(O)cc2)N(CC2CCCCC2)C1=S,16.4µM*,?,/,/,?,/
CN(C)CC=CC(=O)Nc1cc2c(Nc3ccc(F)c(Cl)c3)ncnc2cc1O[C@H]1CCOC1,/,27.3µM*,/,/,/,/
C/C=C1\COC(C(=O)NC)(C(F)(F)F)C=C1C=C1CCCCC1 (stereo not given),/,/,-58.7%,15.8µM*,/,/
Cn1ccnc1Sc1cc(NCCCO)c([N+](=O)[O-])c2nonc12,i,?,-26.4%,?,i,?
CN(C)c1ccc(/C=C/c2ccc3cc(N(C)C)ccc3n2)cc1,?,/,-43.7%,-7.1%,i,/
COc1ccc(/C=N\NC(=O)c2ccccc2F)cc1COc1ccc(F)cc1,i,1.7%,-13.4%,-10.7%,i,i
Cc1ccc(C)c(N2CCN(C(=O)CC3Sc4ccccc4NC3=O)CC2)c1 (stereo not given),16.4µM*,-18.0%,-24.0%,?,?,i
